# Data reported in PubChem BioAssay AID602261 (Sanford-Burnham Center for Chemical Genomics, 2012).
# About 2,400 (0.67%) of roughly 360,000 compounds were called active. The entries come from a sample that favours actives as a whole. A number with no mark means an inactive call.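 The calls were made as follows: active = compounds whose normalised, plate-corrected inhibition of enzyme fluorescence in the single-dose primary screen is 50% or more; inactive = the rest.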
# Biological target: Fatty acid synthase (Homo sapiens) (UniProt P49327)
# Test: FAS thioesterase domain inhibitors, primary screen, biochemical, fluorescence intensity, uHTS (AID 602261);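 also: 0% = DMSO with enzyme and 100% = substrate without enzyme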
# Conditions: recombinant FAS-TE, OMFH fluorogenic substrate, fluorescence endpoint; at 15 µM; hits give high values
# Sequence of Fatty acid synthase (Homo sapiens) (P49327 whole entry, looked up, the tested form may be a part): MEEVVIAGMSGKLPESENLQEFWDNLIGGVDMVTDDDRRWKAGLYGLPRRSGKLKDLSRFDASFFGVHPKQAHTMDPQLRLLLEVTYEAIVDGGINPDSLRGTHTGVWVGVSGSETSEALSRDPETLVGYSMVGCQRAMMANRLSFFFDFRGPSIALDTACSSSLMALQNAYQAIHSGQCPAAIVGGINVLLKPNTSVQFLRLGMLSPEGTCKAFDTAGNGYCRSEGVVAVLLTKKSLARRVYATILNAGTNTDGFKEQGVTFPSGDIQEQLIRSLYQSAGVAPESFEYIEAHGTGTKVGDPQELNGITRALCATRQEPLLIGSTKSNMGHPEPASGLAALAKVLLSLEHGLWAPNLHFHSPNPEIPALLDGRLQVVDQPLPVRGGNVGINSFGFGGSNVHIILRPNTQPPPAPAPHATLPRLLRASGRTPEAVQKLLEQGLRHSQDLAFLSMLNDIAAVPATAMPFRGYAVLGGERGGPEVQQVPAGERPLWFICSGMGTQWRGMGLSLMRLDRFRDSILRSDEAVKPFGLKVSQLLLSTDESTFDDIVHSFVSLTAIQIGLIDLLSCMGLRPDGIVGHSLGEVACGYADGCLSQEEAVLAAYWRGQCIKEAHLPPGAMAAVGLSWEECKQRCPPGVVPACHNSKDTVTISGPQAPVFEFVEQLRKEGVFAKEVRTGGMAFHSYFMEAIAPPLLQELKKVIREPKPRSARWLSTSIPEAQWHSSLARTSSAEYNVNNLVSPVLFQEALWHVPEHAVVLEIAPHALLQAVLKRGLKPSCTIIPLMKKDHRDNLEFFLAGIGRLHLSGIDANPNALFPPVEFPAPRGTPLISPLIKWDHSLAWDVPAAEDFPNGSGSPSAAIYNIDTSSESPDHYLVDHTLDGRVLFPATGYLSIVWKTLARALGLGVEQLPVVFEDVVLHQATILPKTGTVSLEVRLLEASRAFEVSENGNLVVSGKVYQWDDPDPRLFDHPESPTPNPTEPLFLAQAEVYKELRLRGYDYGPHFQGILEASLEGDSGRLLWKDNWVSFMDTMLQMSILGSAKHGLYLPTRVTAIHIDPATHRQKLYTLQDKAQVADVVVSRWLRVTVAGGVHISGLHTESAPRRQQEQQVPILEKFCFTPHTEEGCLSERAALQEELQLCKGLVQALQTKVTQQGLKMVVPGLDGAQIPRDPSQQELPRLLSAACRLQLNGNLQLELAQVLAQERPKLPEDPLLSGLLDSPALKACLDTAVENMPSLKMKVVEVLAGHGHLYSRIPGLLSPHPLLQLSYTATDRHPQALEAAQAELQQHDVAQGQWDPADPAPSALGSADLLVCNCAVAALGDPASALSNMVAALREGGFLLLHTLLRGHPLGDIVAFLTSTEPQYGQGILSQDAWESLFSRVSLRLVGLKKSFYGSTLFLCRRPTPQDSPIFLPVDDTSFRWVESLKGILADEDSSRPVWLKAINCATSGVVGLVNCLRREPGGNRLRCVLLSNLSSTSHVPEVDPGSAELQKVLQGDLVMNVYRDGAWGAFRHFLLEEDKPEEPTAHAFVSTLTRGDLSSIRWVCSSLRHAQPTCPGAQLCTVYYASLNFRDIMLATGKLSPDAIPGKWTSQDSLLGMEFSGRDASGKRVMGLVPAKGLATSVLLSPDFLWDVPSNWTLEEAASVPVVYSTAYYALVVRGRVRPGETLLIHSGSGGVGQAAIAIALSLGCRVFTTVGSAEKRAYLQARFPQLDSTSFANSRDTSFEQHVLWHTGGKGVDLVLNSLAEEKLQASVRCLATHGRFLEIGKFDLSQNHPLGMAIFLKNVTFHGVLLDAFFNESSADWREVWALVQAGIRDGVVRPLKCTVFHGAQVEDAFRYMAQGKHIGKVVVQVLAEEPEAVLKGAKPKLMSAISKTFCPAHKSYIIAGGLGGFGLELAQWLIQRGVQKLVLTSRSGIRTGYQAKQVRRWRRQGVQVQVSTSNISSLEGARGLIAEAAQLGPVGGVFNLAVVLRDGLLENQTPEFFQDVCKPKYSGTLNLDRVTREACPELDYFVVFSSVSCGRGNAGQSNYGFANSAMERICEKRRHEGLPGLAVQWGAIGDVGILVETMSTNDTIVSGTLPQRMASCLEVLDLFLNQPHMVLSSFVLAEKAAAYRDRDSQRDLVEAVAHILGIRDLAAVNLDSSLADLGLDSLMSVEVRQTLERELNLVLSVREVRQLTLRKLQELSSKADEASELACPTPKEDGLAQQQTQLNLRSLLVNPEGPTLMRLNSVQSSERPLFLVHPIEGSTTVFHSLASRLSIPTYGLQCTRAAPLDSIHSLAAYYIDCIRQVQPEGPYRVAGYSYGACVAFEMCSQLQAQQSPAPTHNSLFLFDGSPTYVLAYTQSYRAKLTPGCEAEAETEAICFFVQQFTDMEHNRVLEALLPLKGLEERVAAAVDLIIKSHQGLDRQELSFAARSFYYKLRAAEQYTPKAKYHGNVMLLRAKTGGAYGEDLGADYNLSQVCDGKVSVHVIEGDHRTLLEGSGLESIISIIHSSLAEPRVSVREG
row,SMILES,inhibition
1,CC1(C(=O)NS(=O)(=O)c2ccc(C#N)cc2)CCN1C(=O)CC1CCCC1 (stereo not drawn),4.2%
2,CCCn1c(SCC(=O)Nc2ccc(C)c(S(=O)(=O)N3CCOCC3)c2)n[nH]c1=O,-3.3%
3,Cc1nnsc1S(=O)(=O)Cc1ccccc1Cl,-6.8%
4,Nc1nnnn1/N=C/c1cc([N+](=O)[O-])ccc1O,-3.3%
5,COc1ccc(NC(=O)C2Cc3c(-c4ccc5c(c4)OCO5)ccnc3O2)cn1 (stereo not drawn),1.3%
6,Cn1cc(S(=O)(=O)N2CCC(Cc3ccccc3)CC2)c(=O)n(C)c1=O,-7.6%
7,CC1CCN(c2ccc(C(=O)NCc3ccc4c(c3)OCO4)cc2[N+](=O)[O-])CC1,13.7%
8,CC(NS(=O)(=O)c1ccc(Cl)cc1)C(=O)Nc1ccc2c(c1)OCCO2 (stereo not drawn),-2.1%
9,COc1cc(/C=C/c2ccc(/C=C/c3cc(OC)c(OC)c(OC)c3)cc2)cc(OC)c1OC,8.2%
10,CN(C)c1ccc(/C=C/C(=O)c2ccc(C(C)(C)C)cc2)cc1[N+](=O)[O-],74.2% (active)
11,O=C(Nc1cccc(-n2cnnn2)c1)c1cccnc1,-7.9%
12,COc1ccc2c(c1)[C@H]1[C@H](CO2)[C@H](c2ccccc2)[C@]2(C)C(=O)Nc3cc(F)c(F)cc3C(=O)N12,71.2% (active)
13,COc1ccc(OC)c(S(=O)(=O)N2CCCC(C(=O)N3CCC(C(N)=O)CC3)C2)c1 (stereo not drawn),-9.7%
14,COc1ccc([C@@H]2[C@@H]3C(=O)N(C(C)(C)C)C(=O)[C@@H]3[C@]3(Cc4ccccc4)C(=O)N(c4cccc(Br)c4)C(=O)N23)cc1,89.7% (active)
15,O=C(Cc1ccc([N+](=O)[O-])cc1)NCCc1ccc2c(c1)OCO2,18.8%
16,COc1ccccc1-c1nc(C(F)(F)F)c(OC)o1,-1.4%
17,O=C(NCc1ccco1)/C(=C/c1cccc([N+](=O)[O-])c1)NC(=O)c1ccco1,38.7%
18,CCN1CCN(c2sc(S(C)(=O)=O)nc2S(=O)(=O)c2ccc(Cl)cc2)CC1,-2.8%
19,CC1CCCCC1NC(=O)C1CCCN1S(=O)(=O)c1cccc2nsnc12 (stereo not drawn),-4.8%
20,Cc1c(Cl)c([N+](=O)[O-])nn1Cc1ccc(C(=O)N/N=C\c2cc(Cl)ccc2O)o1,36.1%
21,CC(NC(=O)C1CCC(CNc2c(N3CCOCC3)c(=O)c2=O)CC1)c1ccccc1 (stereo not drawn),3.6%
22,CC(C)(C)NC(=O)NC(=O)COC(=O)Cc1c(F)cccc1Cl,4.6%

row,SMILES,inhibition
1,CC(C)C(=O)Nc1cccc(NC(=O)c2ccc([N+](=O)[O-])cc2Cl)c1,-13.2%
2,NC1=NC(=O)C2(COC(c3ccccc3Cl)OC2)S1 (stereo not drawn),-3.8%
3,Cc1ccc(NC(=O)C(=O)NCC2CCN(C(=O)c3cccc([N+](=O)[O-])c3)CC2)cc1,0.8%
4,Cc1nc2ccccc2nc(=O)c1NNc1ccc([N+](=O)[O-])cc1,-7.2%
5,CCC1CCC/C1=N\NC(=O)c1ccc(Cl)cc1 (stereo not drawn),-4.6%
6,Cc1ccc(C)c(S(=O)(=O)Nc2cccc(-n3cnnn3)c2)c1,4.5%
7,O=C(Nc1ccc(C(F)(F)F)cc1)c1cccc(-n2cnnn2)c1,64.5% (active)
8,Cc1ccc(N2C(=O)C3N=NN(CC(=O)N4N=C(c5cccc6ccccc56)CC4c4ccccc4)C3C2=O)cc1 (stereo not drawn),83.2% (active)
9,COc1cc2c(=O)n(C)c3ccccc3c2cc1OC,-3.2%
10,Cc1ccc(Cl)c(OCC(=O)NN2CCN(C)CC2)c1,-5.7%
11,COc1ccccc1C(=O)OCC(=O)Nc1cccc(S(=O)(=O)NC2=NCCCCC2)c1,-6.9%
12,CCCn1cc(S(=O)(=O)c2ccc(C)cc2)c(=O)c2cc(OCC)ccc21,9.4%
13,Cc1ccc(NC(=O)[C@H](Cc2ccccc2)NC(=O)CC[C@H]2O[C@@H](n3ccc(=O)[nH]c3=O)[C@H](O)[C@@H]2O)cc1C,-9.9%
14,CC1CCN(c2oc(-c3ccccc3F)nc2C#N)CC1,20.3%
15,Cn1ncc2c(NNC(=O)Cc3cccc4ccccc34)ncnc21,-10.1%
16,CCC1OC(c2ccc([N+](=O)[O-])cc2)=Nc2ccccc21 (stereo not drawn),14.7%
17,Cc1ccccc1-c1nc(CS(=O)(=O)CC(=O)N2CCc3ccccc3C2)c(C)o1,10%
18,O=C1NC(Cc2ccccc2)c2nc3ccc(Br)cc3c(=O)n2-c2cc3ccccc3cc21 (stereo not drawn),84.7% (active)
19,CC(C)[C@H](NC(=O)N1c2ccccc2NC(=O)[C@@H]1C(C)C)C(=O)N[C@H](C(=O)O)c1ccccc1,-2.6%
20,COc1cc(OC)cc(C(=O)NC2CCN(C(=O)N3c4ccccc4Sc4ccccc43)CC2)c1,38.7%
21,O=C(Nc1cccc([N+](=O)[O-])c1)N1CCc2ccccc2C1,52.5% (active)
22,COc1ccc(CCCNC(=O)C2Cc3c(-c4cccc(C(N)=O)c4)ccnc3O2)cc1 (stereo not drawn),1.7%

row,SMILES,inhibition
1,CCN(CCCNC(=O)CSc1cc(=O)n(C)c2cc(Cl)ccc12)Cc1ccccc1,1.5%
2,Fc1ccc(-c2csc(-c3ccc(C4SCCS4)cc3)n2)cc1F,33%
3,Cc1ccccc1-n1nnnc1SCCCC(=O)c1ccc(F)cc1,19.4%
4,Cc1ccc(C)c(Cn2nnc3c(=O)[nH]c(C(=O)Nc4ccc(F)cc4)nc32)c1,3.8%
5,CSCCC(NC(=O)c1cc([N+](=O)[O-])cc([N+](=O)[O-])c1)c1nc2ccccc2[nH]1 (stereo not drawn),32.8%
6,O=C(NC1CCCCC1)C1CC(=O)N(CCc2ccccc2)C1 (stereo not drawn),-6.1%
7,COc1ccc(NS(=O)(=O)c2ccc(N3CCN(CCO)CC3)c([N+](=O)[O-])c2)cc1,-6.1%
8,COc1ccc(CNC(=O)CN2CCC(n3nnc4cc(F)ccc43)CC2)cc1,1.6%
9,CC(NC(=O)c1ccco1)c1ccc2c(c1)OCO2 (stereo not drawn),-6.5%
10,COc1ccc(NS(=O)(=O)c2cc(NC(=O)c3ccc(S(=O)(=O)N(C)C)cc3)ccc2N2CCOCC2)cc1,88.6% (active)
11,Cc1ccccc1CN(c1ccc(C(=O)NCC2CCCO2)cc1)S(C)(=O)=O (stereo not drawn),-11.4%
12,Cc1nc2c(OCc3ccc(Cl)cc3Cl)cccn2c1N(C)CC1CC1,57.2% (active)
13,O=C1[C@H]2[C@@H](c3ccc(C(F)(F)F)cc3)N[C@]3(CCCN(Cc4ccc(Cl)cc4)C3=O)[C@H]2C(=O)N1Cc1ccccc1,41.2%
14,O=C(CN1CCCCC1)N1c2ccccc2Sc2ccc(C(F)(F)F)cc21,11.9%
15,CCOC(=O)C1=C(N)N(c2ccc(C)cc2)C2=C(C(=O)CCC2)C1c1cccs1 (stereo not drawn),20.7%
16,COc1ccc(S(=O)(=O)N2CCCCC2)cc1NC(=O)c1cc([N+](=O)[O-])ccc1N1CCOCC1,86.5% (active)
17,COc1c(C)cc(C(O)c2ncc(-c3cccc(C(F)(F)F)c3)[nH]2)cc1C (stereo not drawn),7.9%
18,CC1c2nc3ccccc3n2C(CC(=O)NCCCN2CCOCC2)C(=O)N1Cc1ccccc1 (stereo not drawn),-2.2%
19,CCN(c1ccccc1)S(=O)(=O)c1ccc(C(=O)Nc2ccccc2OC)cc1,19.5%
20,COc1ccc(C2Nc3ccccc3C(=O)N2c2ccc(Cl)cc2)cc1Cn1cc([N+](=O)[O-])cn1 (stereo not drawn),69.9% (active)
21,COc1ccc(-c2nnc(SC(C)C(=O)NC3CC3)o2)cc1 (stereo not drawn),-5.6%
22,CC1=C(C(=O)OCC2CCCCC2)C(c2ccc(F)cc2)NC(=O)N1 (stereo not drawn),17.2%

row,SMILES,inhibition
1,CCOc1cc(-c2nc3cc(C)ccn3c2NCC2CCCO2)ccc1O (stereo not drawn),-4.4%
2,Cc1ccc2c(c1)C(O)(CC(=O)c1cccc(-n3cccc3)c1)C(=O)N2 (stereo not drawn),2.6%
3,CCOc1c(N2CCCCC2)c(=O)c1=O,-8%
4,COCCCNC(=O)CNC(=O)c1nn(-c2ccc(OC)cc2)c(=O)c2ccccc12,-6.6%
5,CCCc1cc(-c2nc(-c3ccc(C)cc3)cs2)ccn1,56.3% (active)
6,O=C1[C@H]2[C@@H](c3ccc(C(F)(F)F)cc3)N[C@]3(CCCN(Cc4ccc(Br)cc4)C3=O)[C@H]2C(=O)N1Cc1ccccc1,41.2%
7,Cc1ccc(C(=O)N/C(=C\c2cn(S(=O)(=O)N(C)C)c3ccccc23)C(=O)N2CCCC2)cc1,86.5% (active)
8,COCCn1c(CN2CCC(Cc3ccccc3)CC2)nc2c1c(=O)n(C)c(=O)n2C,53.4% (active)
9,Cc1ccc(C)c2[nH]c(=O)c(CCNC(=O)CC(C)C)cc12,-6.6%
10,Cc1ccc(S(=O)(=O)N2C[C@@H](C)[C@]3(C2)[C@H](O)[C@H](OC(=O)NCc2ccccc2)C[C@H]2C(=O)N(c4ccccc4)C(=O)[C@H]23)cc1,18.7%
11,Cc1ccc2oc(=O)c3cnn(CC(=O)N4CCCCCC4)c3c2c1,0.5%
12,CC(=O)c1cnc(-c2ccccc2)s1,-1.4%
13,CCCCCCCCCCCCN1[C@@H](CC(C)=O)c2cc(F)cc(F)c2S1(=O)=O,57.7% (active)
14,N#CCC(=O)N/N=C/c1ccc(SCC(=O)Nc2ccccc2)o1,-2.5%
15,COC(=O)[C@]1(CC(C)C)N[C@H](c2ccc(SC3CCCCC3)cc2)[C@@H]2C(=O)N(C)C(=O)[C@@H]21,22.5%
16,Cc1ccc(Oc2cc(NC(=O)CCCn3nc(C)c([N+](=O)[O-])c3C)cc([N+](=O)[O-])c2)cc1,30.9%
17,COc1cccc(NC(=S)N(Cc2ccc(C)cc2)Cc2ccccn2)c1,5.4%
18,O=S1(=O)C[C@@H](N2CCN(CCO)CC2)[C@H](COCc2ccccc2)N1,-9.7%
19,Cc1ccc(C(=O)N/C(=C/c2cccs2)C(=O)N2CCCCC2)cc1,-8.4%
20,CCN1C(=O)[C@H]2[C@@H](c3ccc(-c4ccc(F)cc4)cc3)N[C@@](Cc3ccccc3)(C(=O)OC)[C@H]2C1=O,65.3% (active)
21,Oc1c(Br)cc(/C=N/NC(=S)NCC2CCCO2)cc1Br (stereo not drawn),-3.3%
22,CCCN1Cc2cccc(C(=O)Nc3ccc(S(=O)(=O)N4CCCCCC4)cc3)c2C1=O,54.7% (active)
